Measurements: PubChem BioAssay AID602261 (Sanford-Burnham Center for Chemical Genomics, 2012)
Hit rate of the full screen: of about 360,000 compounds, about 2,400 (0.67%) were called active.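 Rule for the calls: active = compounds whose normalised, plate-corrected inhibition of enzyme fluorescence in the single-dose primary screen is 50% or more; inactive = the rest.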 For the sample, actives were picked, then their nearest neighbours and some compounds at random.

Target: Fatty acid synthase (Homo sapiens) (UniProt P49327)
Assay: FAS thioesterase domain inhibitors, primary screen, biochemical, fluorescence intensity, uHTS (AID 602261);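 note: 0% = DMSO with enzyme and 100% = substrate without enzyme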
Settings: recombinant FAS-TE, OMFH fluorogenic substrate, fluorescence endpoint; at 15 µM; stronger effect = higher value

Fatty acid synthase (Homo sapiens), sequence (P49327 whole entry, looked up, the tested form may be a part): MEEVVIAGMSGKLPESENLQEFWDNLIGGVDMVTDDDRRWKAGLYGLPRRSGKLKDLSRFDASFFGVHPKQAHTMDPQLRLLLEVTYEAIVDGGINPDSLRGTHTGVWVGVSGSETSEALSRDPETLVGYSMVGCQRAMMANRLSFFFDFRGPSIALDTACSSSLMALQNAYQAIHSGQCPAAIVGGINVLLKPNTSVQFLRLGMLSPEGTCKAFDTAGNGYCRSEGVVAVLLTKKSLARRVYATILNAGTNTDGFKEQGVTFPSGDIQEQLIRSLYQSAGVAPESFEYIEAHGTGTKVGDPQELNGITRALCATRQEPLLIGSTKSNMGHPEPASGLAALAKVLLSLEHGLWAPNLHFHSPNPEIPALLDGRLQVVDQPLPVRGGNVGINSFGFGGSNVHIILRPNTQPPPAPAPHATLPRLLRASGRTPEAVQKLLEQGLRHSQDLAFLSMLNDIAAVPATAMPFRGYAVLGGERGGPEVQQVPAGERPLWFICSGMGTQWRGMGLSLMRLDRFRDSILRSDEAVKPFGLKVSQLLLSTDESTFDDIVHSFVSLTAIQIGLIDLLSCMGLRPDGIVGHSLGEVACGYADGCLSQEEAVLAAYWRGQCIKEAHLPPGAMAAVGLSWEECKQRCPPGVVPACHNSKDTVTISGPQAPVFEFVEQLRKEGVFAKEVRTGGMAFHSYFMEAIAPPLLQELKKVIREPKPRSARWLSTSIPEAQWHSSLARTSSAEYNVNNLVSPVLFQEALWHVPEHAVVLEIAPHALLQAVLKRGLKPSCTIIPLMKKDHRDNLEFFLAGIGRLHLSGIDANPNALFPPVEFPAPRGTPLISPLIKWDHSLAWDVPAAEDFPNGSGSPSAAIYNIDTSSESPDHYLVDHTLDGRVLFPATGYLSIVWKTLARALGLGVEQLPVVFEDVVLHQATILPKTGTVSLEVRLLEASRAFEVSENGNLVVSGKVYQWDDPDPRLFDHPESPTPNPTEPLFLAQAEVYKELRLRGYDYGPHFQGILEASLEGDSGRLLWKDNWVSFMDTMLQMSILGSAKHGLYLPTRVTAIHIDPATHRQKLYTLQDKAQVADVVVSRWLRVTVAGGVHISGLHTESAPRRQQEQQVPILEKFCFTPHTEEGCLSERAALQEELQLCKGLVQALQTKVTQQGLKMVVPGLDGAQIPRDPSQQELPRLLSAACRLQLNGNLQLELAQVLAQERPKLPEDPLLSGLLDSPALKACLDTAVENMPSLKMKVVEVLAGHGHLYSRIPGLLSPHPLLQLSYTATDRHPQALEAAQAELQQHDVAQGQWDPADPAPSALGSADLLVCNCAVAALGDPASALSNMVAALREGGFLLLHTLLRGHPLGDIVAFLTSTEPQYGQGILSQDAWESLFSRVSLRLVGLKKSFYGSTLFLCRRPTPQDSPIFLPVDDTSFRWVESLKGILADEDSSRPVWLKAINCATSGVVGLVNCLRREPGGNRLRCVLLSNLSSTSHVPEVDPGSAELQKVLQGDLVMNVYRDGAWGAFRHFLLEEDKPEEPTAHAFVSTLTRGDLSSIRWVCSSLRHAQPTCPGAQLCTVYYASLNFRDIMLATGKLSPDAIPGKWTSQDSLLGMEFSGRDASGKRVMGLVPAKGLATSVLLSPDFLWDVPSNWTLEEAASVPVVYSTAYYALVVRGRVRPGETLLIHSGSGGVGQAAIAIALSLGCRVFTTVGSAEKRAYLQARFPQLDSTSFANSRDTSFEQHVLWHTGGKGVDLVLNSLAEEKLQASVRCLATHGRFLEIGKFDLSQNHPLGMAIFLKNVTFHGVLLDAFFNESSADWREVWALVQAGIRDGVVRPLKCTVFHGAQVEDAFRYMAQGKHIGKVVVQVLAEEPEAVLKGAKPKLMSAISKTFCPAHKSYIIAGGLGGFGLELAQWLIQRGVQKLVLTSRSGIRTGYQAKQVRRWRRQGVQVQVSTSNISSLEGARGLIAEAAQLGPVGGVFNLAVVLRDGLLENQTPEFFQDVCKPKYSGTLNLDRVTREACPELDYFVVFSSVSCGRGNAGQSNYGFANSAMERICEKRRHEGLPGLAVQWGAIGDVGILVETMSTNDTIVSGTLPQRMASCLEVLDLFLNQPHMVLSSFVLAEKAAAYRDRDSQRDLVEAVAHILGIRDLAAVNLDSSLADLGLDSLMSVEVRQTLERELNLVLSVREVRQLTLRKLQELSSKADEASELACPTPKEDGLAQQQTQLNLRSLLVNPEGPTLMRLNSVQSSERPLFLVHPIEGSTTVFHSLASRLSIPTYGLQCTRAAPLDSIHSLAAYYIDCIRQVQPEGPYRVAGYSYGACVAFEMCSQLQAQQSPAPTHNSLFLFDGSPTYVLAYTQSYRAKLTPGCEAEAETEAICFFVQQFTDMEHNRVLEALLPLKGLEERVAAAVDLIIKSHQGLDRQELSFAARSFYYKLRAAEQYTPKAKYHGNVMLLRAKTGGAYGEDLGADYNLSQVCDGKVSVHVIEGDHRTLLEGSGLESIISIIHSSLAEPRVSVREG

inhibition, inactive:
COc1ccc(CN2C(CC(=O)Nc3cccnc3)c3ccc(C(F)(F)F)cc3S2(=O)=O)cc1 (stereo unspecified) 14.3%, O=S(=O)(c1ccc(F)cc1)N1CC=C(c2ccccc2)CC1 27.5%, CCCc1nc2scc(-c3ccc(C)cc3)c2c(=O)n1N -1.6%, CCOC(=O)Cn1nnnc1C -1.8%, CC[C@]12c3[nH]c4ccc(Cl)cc4c3CCN1C(=O)[C@@H](CC(=O)NCCCOC)C[C@@H]2C(=O)N1CCN(C(=O)C2CC2)CC1 -5.2%, Cc1ccc(S(=O)(=O)N2C[C@]3(O)C[C@@H]4C(=O)N(c5ccccc5)C(=O)[C@@H]4C[C@]3(OC(=O)NC3CC3)C2)cc1 5.3%, COc1cccc(-c2noc(C3CCCN(C(=O)c4ccc(F)cc4)C3)n2)c1 (stereo unspecified) -3.3%, Cc1ccccc1CSc1nnc(-c2ccccn2)n1N -5.3%, COc1ccc(CN2[C@@H](CC(=O)O)c3cc(F)ccc3S2(=O)=O)cc1 -9.9%, CC1CN(C(=O)c2cc(COc3c(F)cccc3F)on2)CCN1C (stereo unspecified) -5.4%, COc1ccc(Nc2ncc(F)c(N3CCOCC3)n2)cc1 -0.3%, O=C(c1cnccn1)N1CCN(S(=O)(=O)c2cccc(Cl)c2)CC1 -6.3%, COc1cccc(N2C(=O)CN(Cc3ccccc3)C2=S)c1 -0.9%, Cc1cccc(N2C(=O)C3C(c4ccccc4)OC4(C(=O)c5ccccc5C4=O)C3C2=O)c1 (stereo unspecified) -2.5%, Cc1cc(C)c2c(=O)n3c(nc2c1)C(CC(C)C)NC(=O)c1cc2ccccc2cc1-3 (stereo unspecified) 2.3%, CC(=O)N(Cc1cccs1)C1CCOC(C)(C)C1 (stereo unspecified) -7.2%, CCc1cc(CNC(=O)CC2C(=O)NCCN2Cc2ccccc2C(F)(F)F)on1 (stereo unspecified) -2.9%, COc1ccc(NC(=O)NN2CCN(C)CC2)c(OC)c1 -6%, O=C(NCC(O)c1ccc([N+](=O)[O-])cc1)C1CCCCC1 (stereo unspecified) -3.9%, CC1(c2ccc(Cl)cc2)NC(=O)N(CC(=O)c2ccc3c(c2)OCO3)C1=O (stereo unspecified) 11.3%, COc1ccc(S(=O)(=O)N2CCOCC2)cc1NC(=O)COc1ccccc1 2.1%, CCN(CC)S(=O)(=O)c1ccc2[nH]c(=O)cc(C(=O)N(C)C3CCS(=O)(=O)C3)c2c1 (stereo unspecified) 0%, CCOc1ccc(C(=O)NC2CCN(CC(=O)NCc3cccs3)CC2)cc1 -3.1%, CCCn1c(N)c(C(=O)CSc2nc3ccccc3c(=O)n2-c2ccc(OC)cc2)c(=O)[nH]c1=O -0.6%, CCc1nc2c(OCc3ccc(Cl)cc3Cl)cccn2c1N(C)C(=O)C(C)C 9.4%, O=C(NCCN1CCOC1=O)C1CCC(=O)N(CCc2ccc(Cl)cc2)C1 (stereo unspecified) 0.7%, Cc1ccc(S(=O)(=O)/N=C(/Nc2ccc3[nH]c(=O)[nH]c3c2)c2ccccc2)cc1 -11.9%, CN1CCOC1c1ccc(C2OCCN2C)cc1 (stereo unspecified) -6.4%, COc1ccc(C(=O)NN2C(=O)C3C(c4ccccc4)C=CC(c4ccccc4)C3C2=O)cc1 (stereo unspecified) 33.6%, COC(=O)c1cc(Oc2ccc(S(=O)(=O)N3CCOCC3)cc2[N+](=O)[O-])cc(C(=O)OC)c1 38.3%, C[C@H](NC(=O)c1nc[nH]c1C(=O)N[C@@H](C)C(=O)OC(C)(C)C)C(=O)OC(C)(C)C -7%, COC(=O)c1sc2[nH]c(=S)n(N)c(=O)c2c1C -6.3%, O=C(/C=C/c1ccc([N+](=O)[O-])cc1)NCCSCc1ccco1 9.8%, CC1CCCCN1C(=O)CCS(=O)(=O)Cc1ccccc1 (stereo unspecified) -4.6%, COc1ccc(NC(=O)CN2C(=O)CSc3ccc(S(=O)(=O)N4CCC(C)CC4)cc32)cc1 42.2%, COC(=O)[C@@H](NC(=O)NCc1cccc(OC)c1)C(C)C -7.7%, CCN(CC)CCNC(=O)c1ccc(NS(=O)(=O)c2ccc3c(c2)OCCO3)cc1 -4.3%, COc1ccc(SCc2noc(C(=O)NCC3CCCO3)c2C(=O)O)cc1 (stereo unspecified) -6.7%, COc1ccc2c(CC(=O)NNC(=O)c3ccccc3F)coc2c1 -5%, O=C(c1cccc(F)c1)N1CCN(c2ccc([N+](=O)[O-])c(N3CCCCC3)c2)CC1 17.3%, COc1ccc(S(=O)(=O)N(CCCN2CCCC2=O)Cc2cc3c(C)ccc(C)c3[nH]c2=O)cc1 -3%, Cc1ccccc1-n1c(SCC(=O)Nc2cccc3ccccc23)nc(O)cc1=O -5.5%, COc1ccc(CNC(=O)C(=O)NCC2OCCN2C(=O)c2ccc(OC)cc2)cc1 (stereo unspecified) -1.4%, COC(=O)CCC(=O)N1CCCC(CO)(Cc2ccccc2)C1 (stereo unspecified) -5.2%, Nc1ccc(SCCN2C(=O)c3ccccc3C2=O)cc1 -1.7%, O=C(NCC1CCCCC1)c1cc(S(=O)(=O)N2CCCCC2)ccc1N1CCOCC1 3.8%, COc1ccc(C(C)=O)cc1COC(=O)Cn1cnc2ccccc2c1=O -2.7%, O=[N+]([O-])c1ccc(NS(=O)(=O)c2ccccc2)c(Cl)c1 -7%, CCOc1ccccc1N(CC(=O)NC1CCCCC1)C(=O)CCCC(=O)Nc1ccccn1 -7.1%, CCOc1ccccc1NC(=O)C12CC3CC(C1)CC(c1ccc(C)cc1)(C3)C2 33.7%, COc1ccc(C2CC(c3ccccc3)=NN2C(=O)CSc2nccc(=O)[nH]2)cc1 (stereo unspecified) -5.6%, O=C(CCNS(=O)(=O)c1cccs1)N1CCN(c2ccc(F)cc2)CC1 -4.4%, O=[N+]([O-])c1cc([N+](=O)[O-])c(Oc2cc(F)cc(F)c2F)cc1NN1CCCCC1 11.3%, O=C(COC(=O)c1ccccc1Cl)NC1CCCCCCC1 8.2%, O=C(N=C1SC2CS(=O)(=O)CC2N1c1ccccc1)c1ccccc1 (stereo unspecified) 8.4%, Cc1cccc([C@@H]2[C@@H]3C(=O)N(C)C(=O)[C@@H]3[C@@H]3C(=O)Nc4ccccc4C(=O)N23)c1 -6.8%, Cc1cccc(C(=O)OCC(=O)NC(C)C2CC3CCC2C3)c1O (stereo unspecified) 20.1%, Cn1c(=O)[nH]c(=O)c2c1nc(NCCCn1ccnc1)n2Cc1cccc(Br)c1 -2.6%, Fc1ccc2nc(Nc3nc4c(s3)CCCC4)sc2c1 7.4%, Cc1c(C(=O)N2CCCC2)c(S(=O)(=O)NCC(C)c2ccccc2)c(C)n1C (stereo unspecified) 2.1%, CN1C(C(=O)NCc2ccco2)CC2Cn3c(nc4ccccc43)C21 (stereo unspecified) -11.9%, O=c1c2ccccc2cnn1Cc1n[nH]c(=S)n1-c1ccccc1F -4.3%, CCOC(=O)[C@H]1[C@H]2COc3ccc(OC)cc3[C@@H]2N2C(=O)c3ccc(F)cc3NC(=O)[C@@]12C -4.6%, CC(OC(=O)CNC(=O)c1cccc(F)c1)C(=O)NC1CCCCC1C (stereo unspecified) -5.6%, CCOCCOC(=O)C1=C(C)NC(=O)NC1c1ccc2c(c1)OCO2 (stereo unspecified) -6.1%, CCOc1ccc(Br)cc1S(=O)(=O)Nc1cccc(S(=O)(=O)N(CC)CC)c1 22.7%, Cc1cccc(NC(=O)C(C)N2C(=O)C3C4CC(C(Br)C4Br)C3C2=O)c1 (stereo unspecified) 20.5%, S=c1[nH]c2ccccc2c2ccccc12 -0.9%

inhibition, active:
O=C(Nc1ccccc1Cl)/C(Cl)=C(\Cl)S(=O)c1ccccc1 (stereo unspecified) 73.7%, CC(=O)c1ccc(S(=O)(=O)N2CCN(c3nc4c(C)c(C)ccc4cc3C#N)CC2)cc1 61.5%, O=C1OCCN1C(=O)[C@H]1[C@H](c2ccc(Cl)cc2)C(c2cccc(Cl)c2)=NN1c1ccc(Br)cc1 67.3%, O=C(Nc1ccccc1)c1nnsc1S(=O)(=O)c1ccc(Cl)cc1 69.7%, Cc1cc(C(=O)COc2ccccc2[N+](=O)[O-])c(C)n1-c1cccc(S(=O)(=O)N2CCOCC2)c1 58.7%, COc1cc(S(=O)(=O)N2CCOCC2)ccc1NC(=O)COc1ccc(N(C)S(=O)(=O)c2ccc(C)cc2)cc1 76.5%, Cc1cc(C)c(C2C3=C(Nc4c2c(C)nn4-c2ccccn2)c2ccccc2C3=O)c(C)c1 (stereo unspecified) 68.9%, O=C(NCCC1=CCCCC1)c1ccc(Cl)c([N+](=O)[O-])c1 59.5%, Nc1c(-c2cccc(Cl)c2)cnn1-c1cccc([N+](=O)[O-])c1 51.8%, O=C(NCc1ccc2c(c1)OCO2)c1cc([N+](=O)[O-])ccc1N1CCOCC1 51.7%, CCOc1ccc(Nc2nc(Cl)nc(N3CCN(c4ccc(OC)cc4)CC3)n2)cc1 57.9%, Cc1ccc2c(c1)-c1c(ssc1=S)C(C)(C)N2C(=O)CN1C(=O)c2ccccc2C1=O 52.2%, Cc1ccc2cc3cc(C(=O)N4CCCCCC4)oc3nc2c1 77.7%, COc1ccc(C2=NN(C(=O)CSc3nc(=O)n4ccc(C)cc4n3)C(c3ccc(C)cc3)C2)cc1 (stereo unspecified) 81.4%, Cc1ccc(NC(=O)c2nc[nH]c2C(=O)N[C@@H](CCCCNC(=O)OC(C)(C)C)C(=O)OC(C)(C)C)cc1 75.3%, O=C(Cc1ccc(Cl)c(Cl)c1)Nc1ccc(SC(F)F)cc1 66.1%, COc1ccc([N+](=O)[O-])cc1NC(=O)CC1SC(=Nc2cccc(C)c2C)N(/N=C(\C)c2ccc(C)cc2)C1=O (stereo unspecified) 75.8%, O=C(Nc1ccc2ccccc2c1)/C(=C/c1cccc(Br)c1)NC(=O)c1ccco1 52.3%
